High-throughput results from PubChem BioAssay.
AMA1-RON2 inh: disrupts binding of P. falciparum AMA1 to RON2; Potency, µM (series often up to 58.2 µM), hits mostly inhibitors; actives 0.2% (n = 360,000); AlphaScreen AMA1-biotinylated RON2 peptide binding; AID 720542; note: nearly all actives have a fitted effect of over 45% in size
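AMA1 (3D7) with his tag at 25 nM final met compounds first, then biotinylated RON2 peptide at 25 nM; detection used donor plus acceptor beads, 10 µg/mL apiece, read by AlphaScreen after 30 min at room temperature.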
Cycloheximide cs: affects cycloheximide protein synthesis inhibition readout, counter-screen; cell reporter, cycloheximide protein synthesis inhibition counterscreen; max response, %; actives 12% (n = 300,000); AID 2314; in the data active = max response mostly above about 13%, no sharp cut-off; inactive = mostly below about 14%; note: read at 38.3 µM for the half of the compounds with a filed dose
SARS PLpro yeast: inhibitors of SARS-CoV papain-like protease in yeast | S. cerevisiae expressing SARS-CoV PLpro, growth rescue | Potency, µM (doses to about 32.9 µM), hits mostly activators | actives 0.19% (n = 330,000); calls by dose curve; note: nearly all actives have a fitted effect of over 55% in size
Pf growth 96h: P. falciparum growth inhibition at 96 hour, primary screen for plastid delayed-death inhibitors; AID 504834; actives 6.9% (n = 320,000); P. falciparum luciferase reporter growth, 96 h; Potency, µM (doses to about 28.7 µM), actives largely listed as inhibitors
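Delayed-death screen, second-generation endpoint: infected erythrocytes, 2% hematocrit, 0.05% parasitemia final; 96 hours at 37 C, 5% CO2; luciferase detection reagent; luminescence decrease equals reduced growth.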
Pf growth 48h: inhibits P. falciparum growth in the first generation, 48 h; P. falciparum luciferase growth in erythrocytes, 48 h; Potency, µM (top dose mostly 28.7 µM), hits mostly inhibitors; actives 5.9% (n = 310,000); AID 504832
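Compounds are pin-transferred into medium, infected erythrocytes (2% hematocrit, 0.1% parasitemia final) are added, and plates sit one parasite generation at 37 C in 5% CO2. Detection reagent is then added and luminescence measured.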
Shiga toxin inh: inhibitors of Shiga toxin in Vero cells | Vero cells, Shiga toxin protein synthesis inhibition reporter | inhibition, % at 38.7 µM | actives 9.2% (n = 290,000); in the data active = inhibition mostly above about 28%, no sharp cut-off; inactive = mostly below about 43%
Hits are given with their value. Sampled rows, rich in hits. Any-hit rate of the full collection: about 19%. Unless noted, calls come from the whole dose curve; as a rule, active = well fitted curve in the direction sought with a large enough effect; inconclusive = small, poorly fitted or top-dose-only effect, or another doubt; inactive = no such curve, though single readings can be large; an effect the other way counts as inactive or inconclusive.

Results for COc1cc2c(cc1OC)CN(C(=O)CNC(=O)c1ccc(OC(F)F)cc1)CC2 ?
AMA1-RON2 inh: inactive; Cycloheximide cs: inactive; SARS PLpro yeast: inactive; Pf growth 96h: inconclusive; Pf growth 48h: inactive; Shiga toxin inh: inactive

Results for O=C(NCCN1CCOCC1)C(=O)NCC1OCCCN1S(=O)(=O)c1cc(F)ccc1F (centres undefined) ?
AMA1-RON2 inh: inactive; Cycloheximide cs: inactive; SARS PLpro yeast: inactive; Pf growth 96h: inactive; Pf growth 48h: inactive; Shiga toxin inh: inactive

What do the screens show for `CCOC(=O)Nc1ccc(C(=O)Oc2ccccc2)c(O)c1`?
AMA1-RON2 inh: inactive; Cycloheximide cs: 37; SARS PLpro yeast: inactive; Pf growth 96h: inactive; Pf growth 48h: inactive; Shiga toxin inh: 104

What do the screens show for `CCn1c(Cn2nnc(-c3ccccc3)n2)nnc1SCC(=O)Nc1ccc(N(C)C)cc1`?
AMA1-RON2 inh: inactive; Cycloheximide cs: inactive; SARS PLpro yeast: inactive; Pf growth 96h: inconclusive; Pf growth 48h: inconclusive; Shiga toxin inh: inactive

What do the screens show for `CCCCCc1ccc2cc(C#N)ccc2n1`?
AMA1-RON2 inh: inactive

How did CC[C@H]1CN2CCC1C[C@@H]2[C@H](O)c1ccnc2ccc(OC)cc12 (some centres undefined) do in these assays?
AMA1-RON2 inh: inactive

Results for Oc1ccc(C[C@H]2CNCCN2CCCCC2CCCCC2)cc1 ?
AMA1-RON2 inh: inactive; SARS PLpro yeast: inactive; Pf growth 96h: inconclusive; Pf growth 48h: 8.28µM

What do the screens show for `COc1ccccc1-n1nnnc1SC(C)C(=O)NC1CCCC1` (centres undefined)?
AMA1-RON2 inh: inactive; SARS PLpro yeast: inactive; Pf growth 96h: inactive; Pf growth 48h: inactive

Results for COc1ccc(C2=NN(C(C#N)c3ccc(OC)cc3)C(c3ccccc3)C2)cc1 (centres undefined) ?
AMA1-RON2 inh: inactive; Cycloheximide cs: 33; SARS PLpro yeast: inactive; Pf growth 96h: inactive; Pf growth 48h: inactive; Shiga toxin inh: 83

Results for CSc1ccccc1C(=O)C1CCCN(Cc2ccncc2)C1 (centres undefined) ?
AMA1-RON2 inh: inactive; Cycloheximide cs: inactive; SARS PLpro yeast: inactive; Pf growth 96h: 1.2µM; Pf growth 48h: inconclusive; Shiga toxin inh: inactive

What do the screens show for `CCN1C(=O)/C(=C/N2CCc3ccccc32)SC1=S`?
AMA1-RON2 inh: inactive; Cycloheximide cs: 16; SARS PLpro yeast: inactive; Pf growth 96h: inactive; Pf growth 48h: inactive; Shiga toxin inh: 69

How did CC(=O)NS(=O)(=O)c1ccc(NC(=O)[C@@H]2CCCN2S(=O)(=O)c2ccc(Cl)cc2)cc1 do in these assays?
AMA1-RON2 inh: inactive; SARS PLpro yeast: inactive

Results for CCOC(=O)c1nc(Nc2ccc(OC)cc2)c2ccccc2n1 ?
AMA1-RON2 inh: inactive; Cycloheximide cs: 24; SARS PLpro yeast: inactive; Pf growth 96h: inconclusive; Pf growth 48h: inactive; Shiga toxin inh: 47

What do the screens show for `Cc1ccc(S(=O)(=O)/N=C(/NNC(=O)c2cccc(Cl)c2)c2ccccc2)cc1`?
AMA1-RON2 inh: inactive; Cycloheximide cs: 33; SARS PLpro yeast: inactive; Pf growth 96h: inconclusive; Pf growth 48h: inactive; Shiga toxin inh: 99

What do the screens show for `Oc1cccc(/C=N/N(Cc2ccccc2)c2ccccc2)c1`?
AMA1-RON2 inh: inconclusive; Cycloheximide cs: inactive; SARS PLpro yeast: inactive; Pf growth 96h: inconclusive; Pf growth 48h: 6.6µM; Shiga toxin inh: inactive

How did CC(c1ccccc1)n1c(CO)nc2ccccc21 (centres undefined) do in these assays?
AMA1-RON2 inh: inactive; Cycloheximide cs: inactive; SARS PLpro yeast: inactive; Pf growth 96h: inconclusive; Pf growth 48h: inactive; Shiga toxin inh: inactive

How did Cc1ccc(/C=C/C(=O)OCc2nc(N)nc(Nc3ccccc3C)n2)o1 do in these assays?
AMA1-RON2 inh: inactive; Cycloheximide cs: inactive; SARS PLpro yeast: inactive; Pf growth 96h: inactive; Pf growth 48h: inactive; Shiga toxin inh: inactive

What do the screens show for `NC(=O)c1ccc(NC(=O)COC(=O)c2c3c(nc4ccccc24)/C(=C\c2cccs2)CCC3)cc1`?
AMA1-RON2 inh: inactive; Cycloheximide cs: inactive; SARS PLpro yeast: inactive; Pf growth 96h: inactive; Pf growth 48h: inconclusive; Shiga toxin inh: inactive

What do the screens show for `CC1=NN(c2ccccc2)C(=O)C1C(=O)c1ccccc1` (centres undefined)?
AMA1-RON2 inh: inactive; Cycloheximide cs: inactive; SARS PLpro yeast: inconclusive; Pf growth 96h: inactive; Pf growth 48h: inactive; Shiga toxin inh: inactive

How did Cc1nc(N2CCC(C)CC2)c2c(C)c(C(=O)Nc3cccc(C(F)(F)F)c3)sc2n1 do in these assays?
AMA1-RON2 inh: inactive; Cycloheximide cs: inactive; SARS PLpro yeast: inactive; Pf growth 96h: inactive; Pf growth 48h: inconclusive; Shiga toxin inh: inactive

How did C=C(C1=CCN(S(=O)C(C)(C)C)[C@@H]1CCO)c1ccccc1 (some centres undefined) do in these assays?
AMA1-RON2 inh: inactive

How did CCCS(=O)(=O)NC(=O)C1(C)CCCN(C(=O)COCc2ccccc2)C1 (centres undefined) do in these assays?
AMA1-RON2 inh: inactive

What do the screens show for `CN1C=CC2=C(C#N)C(N)C(C#N)(C#N)[C@H](c3ccccc3)[C@H]2C1` (some centres undefined)?
AMA1-RON2 inh: inactive; Cycloheximide cs: inactive; SARS PLpro yeast: inactive; Pf growth 96h: inconclusive; Pf growth 48h: inactive; Shiga toxin inh: inactive

What do the screens show for `COc1ccc2cnn(-c3ccc(C)cc3)c(=O)c2c1OC`?
AMA1-RON2 inh: inactive; Cycloheximide cs: 102; SARS PLpro yeast: inactive; Pf growth 96h: inactive; Shiga toxin inh: 153

Results for CN(C(=O)c1ccc(OC2CCN(Cc3ccccn3)CC2)cc1)C1CCCCC1 ?
AMA1-RON2 inh: inactive; Cycloheximide cs: 21; SARS PLpro yeast: inactive; Pf growth 96h: inconclusive; Pf growth 48h: inconclusive; Shiga toxin inh: inactive

Results for CCCOc1ccc(F)cc1-c1cc(C(=O)Nc2ccc(OC)cc2C)[nH]n1 ?
AMA1-RON2 inh: inactive

What do the screens show for `CS(=O)(=O)N1N=C(c2cccs2)CC1c1ccccc1` (centres undefined)?
AMA1-RON2 inh: inactive; Cycloheximide cs: 13; SARS PLpro yeast: inactive; Pf growth 96h: inconclusive; Pf growth 48h: inconclusive; Shiga toxin inh: inactive

How did O=C(/C=C/c1ccc(N2CCC(c3ccccc3)=N2)cc1)c1ccccc1 do in these assays?
AMA1-RON2 inh: inactive; Cycloheximide cs: 39; SARS PLpro yeast: inactive; Pf growth 96h: inactive; Pf growth 48h: inactive; Shiga toxin inh: 80

How did CCNC(=O)C(=O)N/N=C/c1cc([N+](=O)[O-])ccc1O do in these assays?
AMA1-RON2 inh: inactive; Cycloheximide cs: inactive; SARS PLpro yeast: inactive; Pf growth 96h: 10µM; Pf growth 48h: inconclusive; Shiga toxin inh: inactive

Results for CC(=NCCN1CCCCC1)c1c(O)[nH]c(=O)[nH]c1=O ?
AMA1-RON2 inh: inactive; Cycloheximide cs: inactive; SARS PLpro yeast: inactive; Pf growth 48h: inactive; Shiga toxin inh: 87
